Results: ChEMBL document CHEMBL3988442, “University of Dundee, Small-Polar-MMV Screening Library” (2021)

What follows are compounds tested against Shiga toxin 2 (Escherichia coli O157:H7) (UniProt P09385+P09386) (assay: E. coli 0.157:H7 Shiga Toxin SOP - stx2 screening assay). Conditions: 30 µM.
Format: functional
Set-up: scale not given: direction of the effect not stated beside the values

Compound | Percent Effect [%]
CCOc1ccnc(N2CCN(C(=O)c3cn[nH]c3CC)CC2)n1 | 5.02
CCn1cc2c(n1)CN(Cc1nccs1)CC2COCC1CC1 (stereo not given) | -5.95
COc1cc2nc(C)n(CC(=O)NCCCN(C)C)c(=O)c2cc1OC | -51.4
CCN(C1CCS(=O)(=O)C1)S(=O)(=O)c1cccc2cc(C)cnc12 (stereo not given) | 30.4
CC(NC(=O)N1CCC(n2cncn2)CC1)c1ccc(F)cc1F (stereo not given) | 7.64
CC(C(=O)NCc1cccc(N2CC=CC2)c1)n1cccn1 (stereo not given) | 27.1
Cc1nc(C)n(C2CCCN(C(=O)c3csnn3)C2)n1 (stereo not given) | 18.7
COc1ccc2cc(C(=O)N3CCCCC3CC(N)=O)[nH]c2c1 (stereo not given) | 4.87
CC(C#N)CSc1ccccc1NCC(=O)Nc1ccc(F)cc1 (stereo not given) | -7.42
CCc1nc(C2CCCN(C(=O)c3cccc4cn[nH]c34)C2)no1 (stereo not given) | 29.8
CN1CCOC(CNCc2coc(-c3ccccc3)n2)C1 (stereo not given) | -3.88
CNc1nc2c(s1)C(c1c(Cl)cccc1Cl)CC(=O)N2 (stereo not given) | 5.63
Cc1cc(C(=O)O)cc(S(=O)(=O)Nc2ccc3c(c2)OCO3)c1C | -48
O=C(CC1CCCC1)N1CCCC1c1nc(O)cc(-c2ccccn2)n1 (stereo not given) | -10.1
Cc1nc(CN2C[C@@H]3CN(C(=O)c4cnccn4)C[C@@H]3C2)cs1 | 1.79
Cc1nc(N2CCN(C(=O)c3ccsc3)CC2)c2cnn(C)c2n1 | 0.569
Cn1cnc2c(N3CCCC3)nc(C3CCNCC3)cc21 | -31.9
COc1ncccc1C(=O)N1CCN(C(=O)Cc2ccccn2)CC1 | -53.3
Cc1cnccc1CN1CC[C@@](C)(O)[C@H](Oc2ccccc2)C1 | -31
O=C(Cc1ccccn1)N1CCN(C(=O)c2cccc3[nH]ncc23)CC1 | 1.83

Compound | Percent Effect [%]
CN(C(=O)CN1CCOC(Cn2cccn2)C1)c1nccs1 (stereo not given) | -22.6
N#Cc1ccc(C(=O)N2CCC3(CC2)C(=O)Nc2ccccc23)cn1 | 1.52
Cn1cc(CN2CCOCC3(C2)CN(c2ccccc2)C(=O)CO3)cn1 (stereo not given) | 4.18
CC(O)CN1CCC(CNCc2cccc(C(N)=O)c2)CC1 (stereo not given) | 12.7
O=C1NC2(CCN(Cc3cccnc3)CC2)CC1c1ccncc1 (stereo not given) | -19.6
COc1cc(CNC(=O)NCc2c(C)cc(C)[nH]c2=O)ccc1C | -4.18
Cc1cc(NC(=O)NCC(C)O)n(C)n1 (stereo not given) | -5.14
O=C1CCC(C(=O)NCc2nn(-c3ccccc3)c3c2CCC3)CN1 (stereo not given) | -54.3
Cc1ccc(N2CC3(CCN(C(=O)c4ccoc4)C3)C2)nn1 | -33.4
COCC1CN(Cc2ccsc2)Cc2nn(C)cc21 (stereo not given) | -13.1
Cc1nnc2n1CCN(Cc1csc(-c3ccc(F)cc3)n1)C2 | 3.01
Nc1nccc(-c2c[nH]nc2C2CCCCC2)n1 | -26.9
CC(C)N1CCCC(CCCc2ccccn2)(C(=O)O)C1 (stereo not given) | 9.97
CCn1cc2c(n1)C(COC)CN(C(=O)COc1ccccc1C)C2 (stereo not given) | 3.11
CN(C)S(=O)(=O)c1ccc(OCCNCCn2cccn2)cc1 | -13.8
Cc1ncc(CNC(=O)Cc2ccc(Cl)cc2)c(C2CCCN2C)n1 (stereo not given) | 15.8
CC(O)CN1CCN(C(=O)c2ccc(Cn3cccn3)cc2)CC1 (stereo not given) | 14.6
O=C(c1cccs1)N1C[C@H]2CC[C@@]3(N=C(c4ccccc4)NC3=O)[C@H]2C1 | -42.8
CCn1nc2c(cc1=O)CN(Cc1nc3ccccc3c(=O)[nH]1)CC2 | 1.48
COCc1noc(C2(c3ccc(F)cc3)CCOCC2)n1 | -10.8
